According to PubChem BioAssay (NCATS):
Results filed as inconclusive are left out. The source made the active and inactive calls. Unless noted, calls follow the shape of the dose curve; as a rule, active = well fitted curve in the direction sought with a large enough effect; inconclusive = small, poorly fitted or top-dose-only effect, or another doubt; inactive = no such curve, though single readings can be large; an effect the other way counts as inactive or inconclusive.

Key:
[1] = NS1 protein of Zika virus - qHTS assay to identify small molecule inhibitors in human HEK 293 cells (AID 1347053); also: series mostly up to about 46 µM; nearly all actives have a fitted effect of over 55% in size
Outline: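 HEK 293; 20 h pre-culture, 37 C/5% CO2; cpd 1 h pre-infection; ZIKV MR766, MOI = 0.5, 24 h, 37 C; TR-FRET NS1 readout (two anti-NS1 Abs); norm. to no-virus vs infected.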

[2] = qHTS for Inhibitors of the Functional Ribonucleoprotein Complex (vRNP) of Lassa (LASV) Arenavirus: LASV Primary Screen - GLuc reporter signal (AID 1347082; calls by dose curve; tested in HEK293 reporter line; also: series mostly up to about 57 µM; nearly all actives have a fitted effect of over 60% in size)
[3] = qHTS for Inhibitors of the Functional Ribonucleoprotein Complex (vRNP) of Lassa (LASV) Arenavirus: Viability assay - alamar blue signal for LASV Primary Screen (AID 1347083; calls by dose curve; tested in HEK293 reporter line; also: series mostly up to about 57 µM; nearly all actives have a fitted effect of over 80% in size)
[4] = qHTS for Inhibitors of the Functional Ribonucleoprotein Complex (vRNP) of Lymphocytic Choriomeningitis Arenaviruses (LCMV): Viability assay - alamar blue signal for LCMV Primary Screen (AID 1347085; calls by dose curve; tested in HEK293 reporter line; also: series mostly up to about 57 µM; nearly all actives have a fitted effect of over 80% in size)
[5] = target: Nucleoprotein (Lymphocytic choriomeningitis virus (strain Armstrong)) (UniProt P09992); experiment: qHTS for Inhibitors of the Functional Ribonucleoprotein Complex (vRNP) of Lymphocytic Choriomeningitis Arenaviruses (LCMV): LCMV Primary Screen - GLuc reporter signal (AID 1347086; calls by dose curve; also: series mostly up to about 57 µM; nearly all actives have a fitted effect of over 70% in size)
[6] = qHTS of pediatric cancer cell lines to identify multiple opportunities for drug repurposing: Primary screen for TC32 cells (AID 1347089); also: nearly all actives have a fitted effect of over 60% in size
Outline: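 Luminescent ATP read-out (CellTiter-Glo) of metabolically active TC32 cells after 48 h exposure. Concentration-response curves came from 11-point (MIPE, 0.78 nM–46 µM) or 8-point (NPC, 0.59 nM–46 µM) primary titrations; follow-up used 11 points.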

[7] = qHTS of pediatric cancer cell lines to identify multiple opportunities for drug repurposing: Primary screen for DAOY cells (AID 1347090); also: series mostly up to about 46 µM; nearly all actives have a fitted effect of over 55% in size
Outline: (§1)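 Eight- or eleven-point concentration series, 48 h treatment at 37 degrees C in growth media; readout CellTiter-Glo luminescence. Potency and efficacy were taken from the concentration-response curves.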

[8] = qHTS of pediatric cancer cell lines to identify multiple opportunities for drug repurposing: Primary screen for SJ-GBM2 cells (AID 1347091)
Outline: as §1

[9] = qHTS of pediatric cancer cell lines to identify multiple opportunities for drug repurposing: Primary screen for A673 cells (AID 1347092); also: nearly all actives have a fitted effect of over 45% in size
Outline: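 Cell viability of A673 measured by CellTiter-Glo ATP luminescence after 48 hours compound exposure. Dilution series spanned 0.78 nM to 46 µM (MIPE, 11-point) or 0.59 nM to 46 µM (NPC, 8-point); bortezomib 2.3 uM positive control.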

[10] = qHTS of pediatric cancer cell lines to identify multiple opportunities for drug repurposing: Primary screen for SK-N-MC cells (AID 1347093); also: series mostly up to about 46 µM
Outline: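 Metabolically active cells were quantified by ATP-dependent luminescence (CellTiter-Glo, 15 min at room temperature) following 48 h treatment. Cells had been plated at 500-1,000 per well and settled for 5 h beforehand.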

[11] = qHTS of pediatric cancer cell lines to identify multiple opportunities for drug repurposing: Primary screen for BT-37 cells (AID 1347094); also: series mostly up to about 57 µM
Outline: (§2)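 Luminescence from CellTiter-Glo served as readout of metabolically active cells after 48 h compound exposure. Titrations: MIPE 11-point, from 0.78 nM; NPC 8-point, from 0.59 nM (final). Concentration-response curves came straight from the primary screen.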

[12] = qHTS of pediatric cancer cell lines to identify multiple opportunities for drug repurposing: Primary screen for NB-EBc1 cells (AID 1347095)
Outline: as §2

[13] = qHTS of pediatric cancer cell lines to identify multiple opportunities for drug repurposing: Primary screen for U-2 OS cells (AID 1347096); also: nearly all actives have a fitted effect of over 50% in size
Outline: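 Cells (500-1,000/well) in growth media were settled 5 h at 37 degrees C, then given compounds for 48 h. Viability was read as CellTiter-Glo luminescence. Primary runs used MIPE at 11 points (0.78 nM-46 µM) and NPC at 8 points (0.59 nM-46 µM); follow-ups used 11 points.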

[14] = qHTS of pediatric cancer cell lines to identify multiple opportunities for drug repurposing: Primary screen for Saos-2 cells (AID 1347097); also: nearly all actives have a fitted effect of over 40% in size
Outline: as §2

Measured: Potency

Nucleoprotein (Lymphocytic choriomeningitis virus (strain Armstrong)), sequence (P09992 whole entry, looked up): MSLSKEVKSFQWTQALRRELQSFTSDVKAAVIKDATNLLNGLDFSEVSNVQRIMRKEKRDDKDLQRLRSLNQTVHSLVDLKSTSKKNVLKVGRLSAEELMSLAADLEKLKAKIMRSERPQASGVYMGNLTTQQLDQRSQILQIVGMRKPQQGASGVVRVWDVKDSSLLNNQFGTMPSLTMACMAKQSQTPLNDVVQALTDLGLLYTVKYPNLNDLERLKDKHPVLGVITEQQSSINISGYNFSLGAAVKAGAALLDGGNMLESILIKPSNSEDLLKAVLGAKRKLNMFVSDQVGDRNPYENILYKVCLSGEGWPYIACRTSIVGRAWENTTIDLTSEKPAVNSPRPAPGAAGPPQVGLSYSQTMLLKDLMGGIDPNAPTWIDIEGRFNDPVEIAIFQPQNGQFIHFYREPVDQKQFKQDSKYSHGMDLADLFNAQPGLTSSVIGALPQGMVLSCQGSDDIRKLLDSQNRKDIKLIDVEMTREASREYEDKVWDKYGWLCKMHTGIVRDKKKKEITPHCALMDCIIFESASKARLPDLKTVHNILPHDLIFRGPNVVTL

CCN(CC)C(C)C(=O)c1ccccc1 (centres undefined)
inactive: all assays above

CNC(=O)NC(O)C(Cl)(Cl)Cl (centres undefined)
inactive: all assays above

C[C@]12CC[C@H]3[C@@H](CCC4=CC(=O)CC[C@@H]43)[C@@H]1CC[C@@H]2O
inactive: all assays above

COc1ccc2[nH]cc(CCN(C(C)C)C(C)C)c2c1
inactive: all assays above

COc1ccc(OC)c(CC(C)N)c1 (centres undefined)
inactive: all assays above

Nc1ccccc1C(=O)OCC(O)CO (centres undefined)
inactive: all assays above

COP(=S)(OC)Oc1ccc(S(N)(=O)=O)cc1
not listed: [11]
inactive: all other assays above

ClCCCN1CCN(c2cccc(Cl)c2)CC1
not listed: [11]
inactive: all other assays above

Sc1ccccc1Cl
inactive: all assays above

COP(=O)(OC)C(O)C(Cl)(Cl)Cl (centres undefined)
not listed: [11]
inactive: all other assays above

COCC(=O)N(c1c(C)cccc1C)C(C)C(=O)OC (centres undefined)
inactive: all assays above

CCCOC(=O)Cc1ccc(OCC(=O)N(CC)CC)c(OC)c1
not listed: [11]
inactive: all other assays above

Cc1c(Cl)c(=O)oc2cc(OP(=O)(OCCCl)OCCCl)ccc12
not listed: [11]
inactive: all other assays above

CCC(=O)OC1(c2ccccc2)CCN(C)CC1
inactive: all assays above

OC(c1ccccc1)(c1ccccc1)C1CCNCC1
inactive: all assays above

Cc1ncc2n1-c1ccc(Cl)cc1C(c1ccccc1F)=NC2
not listed: [11]
inactive: all other assays above

COc1ccc(CN2CCNCC2)c(OC)c1OC
inactive: all assays above

C[C@H]1CNCCc2ccc(Cl)cc21
inactive: all assays above

C[C@]12CC[C@H]3[C@@H](CCC4=CC(=O)CC[C@@]43C)[C@@H]1CC[C@@H]2C(=O)O
not listed: [11]
inactive: all other assays above
